Measurements published in PubChem BioAssay AID1159580 (chemical genetic matrix, 2015).
Values joined by “and” are separate entries in the source; they are usually repeats but may differ in a detail not shown here. Equal entries are not always repeated. Screen size: about 5,500 compounds; about 2,000 (36%) were called active. Roughly 18% stayed inconclusive and do not appear here. Cut-off read from the data, not from the text of the source: active = normalized growth mostly below about 0.91 (no sharp cut-off); inconclusive = no clear call, values can overlap the other calls; inactive = mostly above about 0.92. The list shows a part of the results.

Experiment: chemical genetic growth profiling, strain panel (AID 1159580);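 note: tested at 20 µM; growth read once vehicle control cultures reached saturation at 30 °C; 1 = growth at the plate median or of vehicle wells; lower values mean less growth of the strain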
Conditions: S. cerevisiae deletion strains, growth OD

Q: With C/C(=C\CO)CC[C@H](C)CCC[C@H](C)CCCC(C)C as the molecule, how does the normalized growth (locus YAL021C, strain ccr4, stronger effect = lower value) read?
A: 1.12 [resistant] (active)

Q: What about the normalized growth (locus YAL026C, strain drs2, stronger effect = lower value) of the same molecule?
A: 1.12 [resistant] (active)

Q: What about the normalized growth (locus YAL030W, strain snc1, stronger effect = lower value) of the same molecule?
A: 1.13 [resistant] (active)

Q: And the normalized growth (locus YBL061C, strain skt5, stronger effect = lower value)?
A: 0.97 (inactive)

Q: What about the normalized growth (locus YBR009C, strain hhf1, stronger effect = lower value) of the same molecule?
A: 1.12 [resistant] (active)

Q: And the normalized growth (locus YBR021W, strain FUR4, stronger effect = lower value)?
A: 1 (inactive)

Q: What about the normalized growth (locus YBR023C, strain chs3, stronger effect = lower value) of the same molecule?
A: 0.974 (inactive)

Q: And the normalized growth (locus YBR171W, strain sec66, stronger effect = lower value)?
A: 1.11 (inactive)

Q: And the normalized growth (locus YBR229C, strain ROT2, stronger effect = lower value)?
A: 1.04 (inactive)

Q: And the normalized growth (locus YBR231C, strain swc5, stronger effect = lower value)?
A: 0.976 (inactive)

Q: What about the normalized growth (locus YBR279W, strain paf1, stronger effect = lower value) of the same molecule?
A: 0.993 (inactive)

Q: What about the normalized growth (locus YCL011C, strain gbp2, stronger effect = lower value) of the same molecule?
A: 1.14 [resistant] (active)

Q: What about the normalized growth (locus YCL016C, strain dcc1, stronger effect = lower value) of the same molecule?
A: 0.976 (inactive)

Q: What about the normalized growth (locus YCL029C, strain bik1, stronger effect = lower value) of the same molecule?
A: 1.08 (inactive)

Q: What about the normalized growth (locus YCL061C, strain MRC1, stronger effect = lower value) of the same molecule?
A: 1.11 [resistant] (active)

Q: What about the normalized growth (locus YCL069W, strain vba3, stronger effect = lower value) of the same molecule?
A: 1.11 [resistant] (active)

Q: And the normalized growth (locus YCR088W, strain abp1, stronger effect = lower value)?
A: 1.12 [resistant] (active)

Q: And the normalized growth (locus YDL005C, strain med2, stronger effect = lower value)?
A: 1.14 [resistant] (active)

Q: And the normalized growth (locus YDL035C, strain GPR1, stronger effect = lower value)?
A: 1.07 (inactive)

Q: And the normalized growth (locus YDL040C, strain nat1, stronger effect = lower value)?
A: 0.973 (inactive)

Q: And the normalized growth (locus YDL074C, strain BRE1, stronger effect = lower value)?
A: 1.1 (inactive)

Q: What about the normalized growth (locus YDL101C, strain DUN1, stronger effect = lower value) of the same molecule?
A: 1.08 (inactive)

Q: What about the normalized growth (locus YDL185W, strain tfp1, stronger effect = lower value) of the same molecule?
A: 1.11 [resistant] (active)

Q: And the normalized growth (locus YDL192W, strain arf1, stronger effect = lower value)?
A: 1.13 [resistant] (active)

Q: What about the normalized growth (locus YDR001C, strain nth1, stronger effect = lower value) of the same molecule?
A: 1.13 [resistant] (active)

Q: What about the normalized growth (locus YDR069C, strain doa4, stronger effect = lower value) of the same molecule?
A: 1.15 [resistant] (active)

Q: What about the normalized growth (locus YDR101C, strain arx1, stronger effect = lower value) of the same molecule?
A: 1.11 [resistant] (active)

Q: What about the normalized growth (locus YDR137W, strain rgp1, stronger effect = lower value) of the same molecule?
A: 0.93 (inactive)

Q: And the normalized growth (locus YDR150W, strain NUM1, stronger effect = lower value)?
A: 1.1 [resistant] (active)

Q: What about the normalized growth (locus YDR159W, strain sac3, stronger effect = lower value) of the same molecule?
A: 1.05 (inactive)

Q: And the normalized growth (locus YDR162C, strain NBP2, stronger effect = lower value)?
A: 1.11 (inactive)

Q: What about the normalized growth (locus YDR195W, strain ref2) of the same molecule?
A: 1.09 (inactive)

Q: What about the normalized growth (locus YDR297W, strain sur2, stronger effect = lower value) of the same molecule?
A: 1.13 [resistant] (active)

Q: What about the normalized growth (locus YDR318W, strain mcm21, stronger effect = lower value) of the same molecule?
A: 1.13 [resistant] (active)

Q: And the normalized growth (locus YDR334W, strain swr1, stronger effect = lower value)?
A: 1.14 [resistant] (active)

Q: What about the normalized growth (locus YDR335W, strain msn5, stronger effect = lower value) of the same molecule?
A: 1.13 [resistant] (active)

Q: What about the normalized growth (locus YDR388W, stronger effect = lower value) of the same molecule?
A: 1.12 [resistant] (active)

Q: And the normalized growth (locus YDR392W, strain spt3, stronger effect = lower value)?
A: 1.11 (inactive)

Q: And the normalized growth (locus YDR502C, strain sam2, stronger effect = lower value)?
A: 1.16 [resistant] (active)

Q: What about the normalized growth (locus YEL003W, strain gim4, stronger effect = lower value) of the same molecule?
A: 1.13 [resistant] (active)

Q: What about the normalized growth (locus YEL037C, strain rad23, stronger effect = lower value) of the same molecule?
A: 1.13 [resistant] (active)

Q: And the normalized growth (locus YEL061C, strain CIN8 (second series), stronger effect = lower value)?
A: 1.14 [resistant] (active)

Q: And the normalized growth (locus YEL061C, strain CIN8, stronger effect = lower value)?
A: 1.09 [resistant] (active)

Q: What about the normalized growth (locus YER015W, strain faa2, stronger effect = lower value) of the same molecule?
A: 1.12 [resistant] (active)

Q: And the normalized growth (locus YER016W, strain bim1, stronger effect = lower value)?
A: 0.97 (inactive)

Q: What about the normalized growth (locus YER110C, stronger effect = lower value) of the same molecule?
A: 1.14 [resistant] (active)

Q: And the normalized growth (locus YER111C, strain swi4, stronger effect = lower value)?
A: 1.06 (inactive)

Q: And the normalized growth (locus YER155C, strain BEM2 (second series), stronger effect = lower value)?
A: 1.07 (inactive)

Q: And the normalized growth (locus YER155C, strain BEM2, stronger effect = lower value)?
A: 1.02 (inactive)

Q: And the normalized growth (locus YER167W, strain BCK2, stronger effect = lower value)?
A: 1.01 (inactive)

Q: What about the normalized growth (locus YFR010W, strain ubp6, stronger effect = lower value) of the same molecule?
A: 1.18 [resistant] (active)

Q: What about the normalized growth (locus YGL078C, strain dbp3, stronger effect = lower value) of the same molecule?
A: 1.13 [resistant] (active)

Q: What about the normalized growth (locus YGL086W, strain mad1, stronger effect = lower value) of the same molecule?
A: 1.09 [resistant] (active)

Q: And the normalized growth (locus YGL167C, strain pmr1, stronger effect = lower value)?
A: 0.962 (inactive)

Q: And the normalized growth (locus YGL173C, strain kem1, stronger effect = lower value)?
A: 1.1 [resistant] (active)

Q: And the normalized growth (locus YGL227W, strain vid30, stronger effect = lower value)?
A: 1.12 [resistant] (active)

Q: And the normalized growth (locus YGL240W, strain doc1, stronger effect = lower value)?
A: 1.13 [resistant] (active)

Q: What about the normalized growth (locus YGL248W, strain PDE1, stronger effect = lower value) of the same molecule?
A: 1.06 (inactive)

Q: What about the normalized growth (locus YGL253W, strain hxk2, stronger effect = lower value) of the same molecule?
A: 1.12 [resistant] (active)

Q: And the normalized growth (locus YGR078C, strain PAC10, stronger effect = lower value)?
A: 1.13 (inactive)

Q: What about the normalized growth (locus YGR135W, strain pre9, stronger effect = lower value) of the same molecule?
A: 1.15 [resistant] (active)

Q: And the normalized growth (locus YGR229C, strain SMI1, stronger effect = lower value)?
A: 1.14 (inactive)

Q: And the normalized growth (locus YGR252W, strain gcn5, stronger effect = lower value)?
A: 1.1 (inactive)

Q: And the normalized growth (locus YHR013C, strain ard1, stronger effect = lower value)?
A: 0.945 (inactive)

Q: And the normalized growth (locus YHR027C, strain rpn1, stronger effect = lower value)?
A: 1.14 [resistant] (active)

Q: And the normalized growth (locus YHR030C, strain SLT2, stronger effect = lower value)?
A: 1.09 [resistant] (active) and 0.974 (inactive)

Q: What about the normalized growth (locus YHR079C, strain IRE1 (second series), stronger effect = lower value) of the same molecule?
A: 1.13 [resistant] (active)

Q: What about the normalized growth (locus YHR079C, strain IRE1, stronger effect = lower value) of the same molecule?
A: 0.966 (inactive)

Q: What about the normalized growth (locus YHR094C, strain hxt1, stronger effect = lower value) of the same molecule?
A: 1.14 [resistant] (active)

Q: What about the normalized growth (locus YHR129C, strain ARP1, stronger effect = lower value) of the same molecule?
A: 1.08 (inactive)

Q: And the normalized growth (locus YHR142W, strain chs7, stronger effect = lower value)?
A: 1.09 (inactive)

Q: And the normalized growth (locus YHR200W, strain rpn10, stronger effect = lower value)?
A: 1.13 [resistant] (active)

Q: And the normalized growth (locus YIL066C, strain RNR3, stronger effect = lower value)?
A: 1.09 (inactive)

Q: And the normalized growth (locus YIL073C, strain SPO22, stronger effect = lower value)?
A: 1.25 (inactive)

Q: And the normalized growth (locus YIL125W, strain kgd1, stronger effect = lower value)?
A: 1.12 [resistant] (active)

Q: And the normalized growth (locus YIR030C, strain dcg1, stronger effect = lower value)?
A: 1.13 [resistant] (active)

Q: What about the normalized growth (locus YJL092W, strain hpr5, stronger effect = lower value) of the same molecule?
A: 1.13 [resistant] (active)

Q: And the normalized growth (locus YJL095W, strain BCK1 (second series), stronger effect = lower value)?
A: 1.02 (inactive)

Q: What about the normalized growth (locus YJL095W, strain BCK1, stronger effect = lower value) of the same molecule?
A: 1.1 (inactive) and 0.966 (inactive)

Q: And the normalized growth (locus YJL115W, strain asf1, stronger effect = lower value)?
A: 1.14 [resistant] (active)

Q: And the normalized growth (locus YJL129C, strain trk1, stronger effect = lower value)?
A: 1.09 (inactive)

Q: And the normalized growth (locus YJL134W, strain LCB3, stronger effect = lower value)?
A: 1.09 [resistant] (active)

Q: And the normalized growth (locus YJL154C, strain vps35, stronger effect = lower value)?
A: 1.13 [resistant] (active)

Q: And the normalized growth (locus YJL164C, strain tpk1, stronger effect = lower value)?
A: 1.13 [resistant] (active)

Q: What about the normalized growth (locus YJL166W, strain qcr8, stronger effect = lower value) of the same molecule?
A: 1.13 [resistant] (active)

Q: And the normalized growth (locus YJL168C, strain set2, stronger effect = lower value)?
A: 1.13 [resistant] (active)

Q: And the normalized growth (locus YJL187C, strain SWE1 (second series), stronger effect = lower value)?
A: 1.1 (inactive)

Q: And the normalized growth (locus YJL187C, strain SWE1, stronger effect = lower value)?
A: 1.07 (inactive)

Q: And the normalized growth (locus YJR043C, strain POL32, stronger effect = lower value)?
A: 1.12 (inactive)
